# This excerpt belongs to a sample that is enriched for hits. The hit rate among all sequences tested is not known here. Values without a mark were called inactive.
# System: T1, Caupolican (Caup) homeodomain DNA-binding domain
# T1 sequence: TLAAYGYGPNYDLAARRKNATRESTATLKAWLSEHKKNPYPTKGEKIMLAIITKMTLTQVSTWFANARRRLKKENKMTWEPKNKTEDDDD
# Assay: PBM E-score (8-mer, recovered from the published 9-mer minima) (E-score (dimensionless, -0.5 to 0.5)); Drosophila protein; higher = stronger relative binding preference, active = 0.31 or more
# Method: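 Protein binding microarray (PBM): in vitro transcribed/translated Caupolican (Caup) homeodomain DNA-binding domain (residues 214-303) applied at 100 nM to a universal 8-mer PBM array (Agilent AMADID 015681). The 8-mer enrichment score (E-score, range -0.5 to 0.5) was computed, and each 9-mer score is the minimum E-score of its two constituent 8-mers. The E-score is the same for a 9-mer and its reverse complement; 0.31 is the stated binding threshold.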
row,Sequence,PBM E-score
1,CGATGCTC,-0.13
2,ATTGCCAG,-0.0611
3,AAAACATG,0.419 (active)
4,CTTACAAA,0.181
5,ATGTCGCC,0.208
6,ACGCGCTC,-0.0722
7,GACAAGAC,0.325 (active)
8,ACAGAAGA,0.101
9,ATCATAAT,0.167
10,CCCTGCGG,-0.29
11,AGATGTAG,0.244
12,CCGACGCG,-0.167
13,AGCAACAA,0.182
14,AAATGTCG,0.144
15,CCATGTAC,0.411 (active)
16,AATTAAAA,0.0931
17,AACATACG,0.28
18,AAACTACA,0.331 (active)
19,CATAGGTA,0.0694
20,ATAACAAG,≥ 0.373 (active)
21,ATACGAAG,0.0288
22,CTCATGTC,0.306
23,ATACACAC,0.256
24,GTTGTCCA,≥ 0.336 (active)
25,CTAGAATC,0.0169

row,Sequence,PBM E-score
1,AGGAACAG,0.0859
2,CTTGTAAC,0.424 (active)
3,CCGTGTGA,0.0813
4,AACAACGT,0.252
5,AGCTCAAT,-0.0704
6,GCATTTAA,0.11
7,CTCATAAA,0.05
8,AAATACAT,0.338 (active)
9,CATTCATA,0.179
10,AAAATACT,0.04
11,CGAACAAA,0.157
12,GTATGTAA,0.369 (active)
13,GGATCCCA,-0.0305
14,CGAACATC,0.279
15,GGTCAACA,0.159
16,GGCGAGTA,-0.0986
17,CTGGGCCA,-0.265
18,CTTGTCGA,0.303
19,AGAACACG,0.33 (active)
20,TATACAAA,0.264
21,ACGTGTAA,≥ 0.394 (active)
22,ATATATAC,0.181
23,TCTCGAGA,0.0237
24,ATTACAAG,≥ 0.427 (active)
25,TACAACGA,0.267

row,Sequence,PBM E-score
1,GAATAACA,0.301
2,ACATGCAG,0.294
3,GTCGCCAA,-0.0201
4,AGAACATG,0.406 (active)
5,AAACATTT,0.252
6,GGCAGAGA,-0.188
7,ACATCGCT,0.178
8,ATGGGAAC,0.0233
9,GAACAATA,0.166
10,ATTTAGTC,0.0884
11,ATGAGCGA,-0.0133
12,CAGTTCAA,-0.0476
13,AATGTCCA,0.251
14,GCGTGTAA,0.327 (active)
15,GACACGTA,0.348 (active)
16,ACATGGAC,0.338 (active)
17,GTCGTTCA,0.0698
18,CGTGCTGA,0.0459
19,CCGGACAG,0.0176
20,AAAACACG,0.303
21,CATACACC,0.15
22,CAGTTAGA,-0.0838
23,CCCTGTCA,0.129
24,TATTAACA,0.312 (active)
25,AGTATACT,0.163

row,Sequence,PBM E-score
1,CTGTTTGA,0.188
2,ATAAGTAT,0.0762
3,AGTTCAAC,0.0449
4,ATGAATCG,0.0391
5,AGCATGAA,0.102
6,GAATGTAA,0.223
7,CGTTTTAC,0.0444
8,ACAAAGGA,0.131
9,CCTGTATC,0.125
10,CCTGTTAC,0.254
11,CGAATAGA,0.0132
12,ACATACAT,0.427 (active)
13,AACATAAC,0.318 (active)
14,CGGTGTTC,0.157
15,CTCGCGTA,-0.0439
16,GTATACAA,0.318 (active)
17,CTTTAGTC,-0.0734
18,CGCTTGTC,0.272
19,AAGCCCCA,-0.232
20,GATGTAGA,0.208
21,GCCATGCA,-0.0297
22,AATGTACG,0.153
23,ATAGTACA,0.343 (active)
24,CTACACAC,0.175
25,ACACCAGT,0.101

row,Sequence,PBM E-score
1,CCCACTAG,-0.195
2,TACTGCAA,0.125
3,ATGGGAAG,-0.07
4,GGGTACAC,0.14
5,GTTGTCTA,0.321 (active)
6,CCCAGGCA,-0.162
7,CGCATGTC,0.348 (active)
8,CCAAGTAG,-0.0584
9,AACGACAT,0.358 (active)
10,TGACACAA,0.259
11,ATGGTATC,0.109
12,GAGGTTGC,-0.184
13,TAAGGGGA,-0.0541
14,CGAGACAA,0.0948
15,ATAACAAC,0.346 (active)
16,ACTTTCCT,-0.143
17,AAGCCAGG,-0.171
18,GGATCTCA,-0.137
19,ACTACCAA,0.167
20,ATACATTA,0.219
21,CGCCCCTA,-0.159
22,AGCCAGGG,-0.276
23,AGGAACAC,0.193
24,AGCGAGCG,-0.0955
25,CCTGTCAG,0.115

row,Sequence,PBM E-score
1,AGCATGGG,-0.0663
2,TAAAAAGA,0.0988
3,GTCGGCCA,-0.0886
4,ACAAGTTC,0.233
5,ATGTCGTA,0.337 (active)
6,CATGAACA,0.32 (active)
7,GAGTGCAA,0.065
8,ATTAAACA,0.271
9,ATCATGTG,0.226
10,CACACGTG,0.148
11,ATGTACGG,0.211
12,TAATGACA,0.331 (active)
13,GGATACCC,-0.15
14,ATTGTAAA,0.246
15,CCGATGCG,-0.173
16,CTATTTAA,-0.0109
17,CACATGGA,0.156
18,CATCCCGC,-0.146
19,ATGCTGAC,0.119
20,GACATATC,0.256
21,AAGCATCG,-0.00688
